nsP2pro inh: Primary qHTS for inhibitors of NSP2Pro chikungunya virus (CHIKV) | Polyprotein P1234 (Chikungunya virus (strain S27-African prototype)), Q8JUX6 | FRET peptide cleavage, nsP2pro, fluorescence 1 h | Potency, µM (top dose mostly 24.9 µM), inactives show at the highest dose activity change, negative = inhibition, actives largely listed as inhibitors | 1.1% of 31,000 active; note: nearly all actives have a fitted effect of over 60% in size
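FRET cleavage of 2.5 uM peptide 2 by 150 nM CHIKV protease domain at pH 8.0 (Tris, Tween 20). Compounds at 7 concentrations (up to 25 uM) preincubated 15 min. Fluorescence read after 1 h at room temperature.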
nsP2 cell sec: Secondary cell base assay for inhibitors of NSP2Pro Chikungunya virus (CHIKV) | shares compounds with nsP2pro inh | 10% of 450 active | Potency, µM (highest dose often 51.1 µM), inactives show at the highest dose activity change, negative = inhibition, hits mostly inhibitors | cell-based CHIKV nsP2 protease reporter assay | AID 1964100, 2024; note: nearly all actives have a fitted effect of over 70% in size
CHIKV NSP2 FL: Selectivity profile for inhibitors of NSP2Pro chikungunya virus (CHIKV): Full length NSP2 enzyme counterscreen (CHIKV-NSP2) | shares compounds with nsP2pro inh | Full-length CHIKV NSP2 protease enzymatic counterscreen | Potency, µM (highest dose often 50.7 µM), without a hit: top-dose activity change, negative = inhibition, usual class: inhibitors | 39% of 410 active | AID 1964101, 2024; note: nearly all actives have a fitted effect of over 65% in size
Furin counterscr: Selectivity profile for inhibitors of NSP2Pro chikungunya virus (CHIKV): Human furin counterscreen. Potency, µM (top dose mostly 50.6 µM), without a hit: at the highest dose activity change, negative = inhibition, usual class: inhibitors. Recombinant human furin enzymatic counterscreen, fluorogenic substrate. shares compounds with nsP2pro inh. AID 1964102, 2024. 6% of 410 active
NS23 peptide cs: Selectivity profile for inhibitors of NSP2Pro chikungunya virus (CHIKV): Endogenous NS2/3 peptide Counterscreen; shares compounds with nsP2pro inh; Purified CHIKV nsP2 protease, endogenous NS2/3 peptide cleavage; Potency, µM (series often up to 51 µM), for inactives: at the top dose activity change, negative = inhibition, most hits filed as inhibitors; 34% of 410 active; note: nearly all actives have a fitted effect of over 55% in size
Papain counter: Selectivity profile for inhibitors of NSP2Pro chikungunya virus (CHIKV): Papain Counterscreen; 5% of 410 active; purified papain protease activity, enzymatic inhibition; Potency, µM (titrated, usually from 51 µM), without a hit: top-dose activity change, negative = inhibition, usual class: inhibitors; shares compounds with nsP2pro inh
nsP2pro conf qHTS: Confirmatory qHTS for inhibitors of NSP2Pro chikungunya virus (CHIKV) | shares compounds with nsP2pro inh | CHIKV nsP2 protease enzymatic activity, qHTS | Potency, µM (series often up to 25.5 µM), for inactives: at the top dose activity change, negative = inhibition, usual class: inhibitors | 43% of 410 active | AID 1964105, 2024; note: nearly all actives have a fitted effect of over 75% in size
HCV NS3 4A cs: Selectivity profile for inhibitors of NSP2Pro chikungunya virus (CHIKV): NS34A-HCV Counterscreen. shares compounds with nsP2pro inh. HCV NS3/4A protease biochemical counterscreen. Potency, µM (titrated, usually from 50.9 µM), actives largely listed as inhibitors. 20% of 410 active. AID 1964106, 2024; note: nearly all actives have a fitted effect of over 55% in size
* marks the source's active call; other numbers are inactive results; i = inactive; ? = inconclusive; [ ] = remark or other dose. The entries come from a sample that favours hits as a whole. Calls come from the whole dose curve. % is set by controls: 0 for no effect and ±100 for the full control effect; potency is the fitted concentration of half-maximal effect.

SMILES | nsP2pro inh | others
COC(=O)N[C@H](C(=O)N1CCC[C@H]1c1ncc(-c2ccc3c(c2)O[C@@H](c2ccccc2)n2c-3cc3cc(-c4cnc([C@@H]5CCCN5C(=O)[C@@H](NC(=O)OC)C(C)C)[nH]4)ccc32)[nH]1)C(C)C | 0%
C1=C(c2cnc[nH]2)c2ccsc2CC1 | ? | nsP2 cell sec=5%;CHIKV NSP2 FL=85%;Furin counterscr=?;NS23 peptide cs=-12%;Papain counter=-1%;nsP2pro conf qHTS=40%;HCV NS3 4A cs=i
CC1=C(c2ccc(C)c(C)c2)S(=O)(=O)N=C1N1CCC(C(=O)Nc2ccc(Cl)cc2)CC1 | -11%
COc1ccc(Cl)c(Nc2nc3ccccc3nc2NS(=O)(=O)c2cccc(NC(=O)C(C)(C)N)c2)c1 | 60%
CCC(=O)O[C@H]1C(C)(C)[C@H]([C@@H](O)C(=O)OC)[C@]2(C)C(=O)[C@@]1(O)[C@H]1O[C@]13C1CC(=O)O[C@@H](c4ccoc4)[C@]1(C)CCC32 (stereo partly drawn) | ? | nsP2 cell sec=12%[17.6 µM];CHIKV NSP2 FL=?;Furin counterscr=0%[17.3 µM];NS23 peptide cs=-11%[17.2 µM];Papain counter=-5%[17.2 µM];nsP2pro conf qHTS=?;HCV NS3 4A cs=?
COc1ccc(C[C@H](C)NC[C@@H](O)c2ccc(O)c(NC=O)c2)cc1 | 12%
COC(=O)c1ccc(O)c2ncc(N3CCN(C)CC3)cc12 | i
O=[N+]([O-])c1ccc(CNc2ccc([S+](=O)([O-])Nc3nccs3)cc2)c(O)c1 | i
CN1C(=O)NC(c2ccccc2Cl)C2=C1CCCC2=O (stereo not drawn) | -3%
CN1CCCCCC(O)c2cc(C(=O)N3CCN(c4ccc(F)cc4)CC3)ccc21 (stereo not drawn) | -16%
C[C@@H](O)c1ccc(-c2ccc3ncnc(NCc4cccs4)c3c2)o1 | 0%
Cc1nn(-c2ccc(F)cc2)c(-n2cccc2)c1C(=O)N1CCCCC1C (stereo not drawn) | -29%
COc1ccc(S(=O)(=O)c2cc3cc(OC)ccc3oc2=O)cc1 | -20%
CCOC(=O)C1c2c(OC)ccc3c2C(=CC(C)(C)CO3)CN1C(=O)C1CC1 (stereo not drawn) | -3%
O=C(Nc1ccc2nc(SCC(=O)N3CCc4ccccc43)sc2c1)c1cccc(Cl)c1 | -16%
C[C@@]12C[C@@H](c3ccoc3)OC(=O)C1CC[C@]1(C)[C@H]2[C@H]2C=C[C@]1(O)C(=O)O2 (stereo partly drawn) | 5.4µM* | nsP2 cell sec=-9%[33.5 µM];CHIKV NSP2 FL=9%[33.5 µM];Furin counterscr=12%[33.5 µM];NS23 peptide cs=3%[33.5 µM];Papain counter=-13%[33.5 µM];nsP2pro conf qHTS=-9%[16.7 µM];HCV NS3 4A cs=i
C[C@@H]1O[C@@H](O[C@H]2[C@@H]3C=CO[C@@H](O[C@@H]4O[C@H](CO)[C@@H](O)[C@H](O)[C@H]4O)[C@@H]3[C@@]3(CO)O[C@@H]23)[C@H](O)[C@H](OC(=O)/C=C/c2ccc(O)c(O)c2)[C@H]1O | ? | nsP2 cell sec=6%[17.6 µM];CHIKV NSP2 FL=-6%[17.3 µM];Furin counterscr=-7%[17.3 µM];NS23 peptide cs=-17%[17.2 µM];Papain counter=-11%[17.2 µM];nsP2pro conf qHTS=-14%[8.62 µM];HCV NS3 4A cs=i
CC(C)=CCC[C@](C)(O)[C@H]1CC[C@@]2(C)[C@H]1[C@@H](O)CC1[C@@]3(C)CC[C@@H](O[C@@H]4O[C@H](CO)[C@@H](O)[C@H](O)[C@H]4O)C(C)(C)C3CC[C@]12C (stereo partly drawn) | 18%
OC[C@H]1O[C@@H](OC[C@H]2O[C@@H](O[C@@H]3[C@@H](O)[C@H](O)O[C@H](CO)[C@H]3O)[C@H](O)[C@@H](O[C@@H]3O[C@H](CO)[C@@H](O)[C@H](O)[C@H]3O)[C@@H]2O)[C@H](O)[C@@H](O)[C@@H]1O | -3%
